Experimental data published in PubChem BioAssay (NCATS).
Values without a mark were called inactive. Records with an inconclusive call do not appear. Activity calls are given as the source filed them. Unless noted, calls follow the shape of the dose curve; as a rule, active = well fitted curve in either direction with a large enough effect (not every such curve was filed as active); inconclusive = small, poorly fitted or top-dose-only effect, or another doubt; inactive = flat fitted curve, though single readings scatter.

Assays:
[1] = AP1 Signaling Pathway (AID 357); settings: ME-180 (cervical carcinoma) AP-1-bla reporter, EGF-induced, beta-lactamase ratio, 5 h; at 17.2 µM (top of the series) unless noted; also: % is scaled to controls: 0 for no effect and ±100 for the full control effect
In short: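 AP-1-bla ME-180 cells with beta-lactamase reporter under AP-1 response element, stimulated with EC50 EGF; compounds titrated, 5 hours at 37 degrees Celsius. CCF4 read at 460/530 nm ratio; positive and negative modulators judged by AC50.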

[2] = NFAT Signaling Pathway (AID 444); settings: Jurkat NFAT-bla M1, carbachol, beta-lactamase ratio, 5 h; at 17.2 µM (top of the series) unless noted;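 also: carbachol stimulus at about its EC50 of 1 µM final; % is scaled to controls: 0 for no effect and ±100 for the full control effect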
In short: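 Jurkat cells with NFAT-driven β-lactamase reporter and co-expressed M1 receptor, stimulated with carbachol (final 1 uM, ~EC50), compound titration, 5 h at 37 °C. CCF4 loaded 1 h at RT; 460/530 nm ratio gave %activity and AC50.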

[3] = target: Glucocorticoid receptor (Homo sapiens) (UniProt P04150); test: GR-GFP Redistribution (AID 450;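 active = compounds whose dose series gives a full or clear partial fitted curve of increased nuclear translocation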; also: potency is read from the fitted curve at half-maximal effect)
Sequence of Glucocorticoid receptor (Homo sapiens) (P04150 whole entry, looked up): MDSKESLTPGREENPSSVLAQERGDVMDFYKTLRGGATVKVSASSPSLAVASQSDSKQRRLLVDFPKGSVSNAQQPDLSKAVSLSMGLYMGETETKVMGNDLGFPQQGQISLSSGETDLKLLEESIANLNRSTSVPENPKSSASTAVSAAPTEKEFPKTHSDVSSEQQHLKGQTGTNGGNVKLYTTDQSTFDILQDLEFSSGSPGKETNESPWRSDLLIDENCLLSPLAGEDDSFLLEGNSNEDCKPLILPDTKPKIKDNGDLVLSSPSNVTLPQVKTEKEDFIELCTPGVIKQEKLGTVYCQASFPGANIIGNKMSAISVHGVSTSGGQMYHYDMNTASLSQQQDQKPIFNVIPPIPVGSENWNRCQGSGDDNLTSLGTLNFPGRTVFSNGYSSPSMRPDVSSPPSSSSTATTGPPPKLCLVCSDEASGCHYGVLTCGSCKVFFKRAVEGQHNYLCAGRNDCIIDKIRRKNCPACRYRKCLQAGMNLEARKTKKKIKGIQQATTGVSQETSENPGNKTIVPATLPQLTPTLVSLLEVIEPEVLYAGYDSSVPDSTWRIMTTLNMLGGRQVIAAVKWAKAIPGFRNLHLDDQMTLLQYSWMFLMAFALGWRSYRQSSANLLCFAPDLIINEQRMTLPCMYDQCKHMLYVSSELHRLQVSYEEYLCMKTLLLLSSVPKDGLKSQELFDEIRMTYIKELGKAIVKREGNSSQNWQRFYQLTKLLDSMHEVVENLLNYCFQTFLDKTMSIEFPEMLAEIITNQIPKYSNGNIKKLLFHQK

Which results are given for `CCOC(=O)C1=C(N)n2c(s/c(=C\c3cccnc3)c2=O)=C(C(=O)OC)C1c1cccnc1` (centres undefined)?
activity change, negative = inhibition [1]: -8.91%; activity change, negative = inhibition [2]: 23.6%; Potency [3]: > 20.6 µM

With `Cc1nc(NS(=O)(=O)c2ccccc2)sc1NC(=O)OC(C)C` as the molecule, how does the activity change, negative = inhibition [1] read?
Its activity change, negative = inhibition is 3.92%.

And the activity change, negative = inhibition [2]?
Its activity change, negative = inhibition is -1.13%.

And the Potency [3]?
Its Potency is > 20.6 µM.

With `Cc1ccc(NC(=O)Cn2nc(C)c3ccccc3c2=O)cc1` as the molecule, how does the activity change, negative = inhibition [1] read?
The activity change, negative = inhibition was 14.3%.

What about the activity change, negative = inhibition [2] of the same molecule?
Its activity change, negative = inhibition is 10.1%.

And the Potency [3]?
The Potency was > 20.6 µM.

With `COc1ccccc1C(=O)N1CCN(Cc2ccc3c(c2)OCO3)CC1` as the molecule, how does the activity change, negative = inhibition [1] read?
Its activity change, negative = inhibition is -11.7%.

And the activity change, negative = inhibition [2]?
The activity change, negative = inhibition was -10.5%.

What about the Potency [3] of the same molecule?
The Potency was > 20.6 µM.

Which activity change, negative = inhibition [1] does the source give for `Cc1cc(=O)oc(C)c1C(=O)NCC(C)NC(=O)c1c(C)cc(=O)oc1C` (centres undefined) here?
The activity change, negative = inhibition was 0.223%.

What about the activity change, negative = inhibition [2] of the same molecule?
The activity change, negative = inhibition was 10.2%.

What about the Potency [3] of the same molecule?
The Potency was > 20.6 µM.

With `COC(=O)CNc1nc(-c2cccnc2)nc2ccccc12` as the molecule, how does the activity change, negative = inhibition [1] read?
The activity change, negative = inhibition was -12.5%.

What about the activity change, negative = inhibition [2] of the same molecule?
The activity change, negative = inhibition was -5.87%.

And the Potency [3]?
The Potency was > 20.6 µM.

With `CCN(CC)CCCN1C(=O)C(O)=C(C(=O)c2ccc(C)o2)C1c1ccc(C)o1` (centres undefined) as the molecule, how does the activity change, negative = inhibition [1] read?
Its activity change, negative = inhibition is 5.4%.

What about the activity change, negative = inhibition [2] of the same molecule?
Its activity change, negative = inhibition is -12.9%.

What about the Potency [3] of the same molecule?
Its Potency is > 20.6 µM.

For `COc1cc2c(cc1OC)C1(CCCC1)C(N)=C2C#N`, which activity change, negative = inhibition [1] is on record?
The activity change, negative = inhibition was -17.7%.

And the activity change, negative = inhibition [2]?
Its activity change, negative = inhibition is -1.71%.

And the Potency [3]?
The Potency was > 20.6 µM.

What does the source list for `Cc1ccc(Oc2nc3c(c(=O)n(Cc4ccccc4F)c(=O)n3C)n2C)cc1`?
activity change, negative = inhibition [1]: -27.5%; activity change, negative = inhibition [2]: 11.5%; Potency [3]: > 20.6 µM

Which activity change, negative = inhibition [1] does the source give for `Cc1ccc(-c2nn3c(-c4cccc(Cl)c4)nnc3s2)cc1` here?
Its activity change, negative = inhibition is 24.6%.

And the activity change, negative = inhibition [2]?
Its activity change, negative = inhibition is -1.56%.

And the Potency [3]?
Its Potency is > 20.6 µM.

Which activity change, negative = inhibition [1] does the source give for `N#Cc1c2c(c(-c3ccccc3)[nH]c1=O)CCCC2` here?
The activity change, negative = inhibition was 5.23%.

And the activity change, negative = inhibition [2]?
The activity change, negative = inhibition was 10.7%.

What about the Potency [3] of the same molecule?
The Potency was > 20.6 µM.

Which activity change, negative = inhibition [1] does the source give for `CN1C(=O)C2(N=c3ccccc3=N2)c2ccccc21` here?
The activity change, negative = inhibition was 15.2%.

What about the activity change, negative = inhibition [2] of the same molecule?
Its activity change, negative = inhibition is 25.6%.

What about the Potency [3] of the same molecule?
The Potency was > 20.6 µM.

For `CCC(=O)Nc1nc(C)c(Oc2ccccc2)c(=O)[nH]1`, which activity change, negative = inhibition [1] is on record?
Its activity change, negative = inhibition is 6.64%.

What about the activity change, negative = inhibition [2] of the same molecule?
Its activity change, negative = inhibition is 9.01%.

What about the Potency [3] of the same molecule?
The Potency was > 20.6 µM.

Which activity change, negative = inhibition [1] does the source give for `N#Cc1c(N)nc(SCC(=O)NCc2ccc3c(c2)OCO3)c(C#N)c1-c1cccs1` here?
Its activity change, negative = inhibition is -27.2%.

And the activity change, negative = inhibition [2]?
The activity change, negative = inhibition was -13.6%.

What about the Potency [3] of the same molecule?
Its Potency is > 20.6 µM.

For `Clc1ccc(SCc2cn3ccsc3n2)cc1`, which activity change, negative = inhibition [1] is on record?
Its activity change, negative = inhibition is -22.5%.

What about the activity change, negative = inhibition [2] of the same molecule?
The activity change, negative = inhibition was 9.85%.

What about the Potency [3] of the same molecule?
The Potency was > 20.6 µM.

With `CNC(=O)c1ncnnc1N(C)C(=O)NCc1ccccc1` as the molecule, how does the activity change, negative = inhibition [1] read?
Its activity change, negative = inhibition is -4.45%.

And the activity change, negative = inhibition [2]?
The activity change, negative = inhibition was 4.03%.

What about the Potency [3] of the same molecule?
The Potency was > 20.6 µM.

With `CC1(C)Cc2c(C#N)c(NCCc3ccccc3)nc(-c3ccco3)c2CO1` as the molecule, how does the activity change, negative = inhibition [1] read?
Its activity change, negative = inhibition is 14.4%.

And the activity change, negative = inhibition [2]?
The activity change, negative = inhibition was 80.9% [activator] (active).

And the Potency [3]?
Its Potency is > 20.6 µM.

Which activity change, negative = inhibition [1] does the source give for `COc1ccc(Cn2ccnc2)cc1Br` here?
Its activity change, negative = inhibition is 4.25%.

And the activity change, negative = inhibition [2]?
Its activity change, negative = inhibition is -14%.

What about the Potency [3] of the same molecule?
The Potency was > 20.6 µM.

Which results are given for `COc1cc(-c2nn3c(COc4ccccc4)nnc3s2)cc(OC)c1OC`?
activity change, negative = inhibition [1]: 0.0695%; activity change, negative = inhibition [2]: 11.1%; Potency [3]: > 20.6 µM

With `CC(=O)c1ccc(O)c(CO)c1` as the molecule, how does the activity change, negative = inhibition [1] read?
The activity change, negative = inhibition was 12.6%.

What about the activity change, negative = inhibition [2] of the same molecule?
The activity change, negative = inhibition was -1.78%.

And the Potency [3]?
The Potency was > 20.6 µM.

With `COc1c(O)ccc2cnn(-c3ccccc3C)c(=O)c12` as the molecule, how does the activity change, negative = inhibition [1] read?
The activity change, negative = inhibition was 12.5%.

What about the activity change, negative = inhibition [2] of the same molecule?
The activity change, negative = inhibition was -7.24%.

What about the Potency [3] of the same molecule?
The Potency was > 20.6 µM.

With `CC(C)CC(NC(=O)OC(C)(C)C)C(=O)NCc1ccccc1` (centres undefined) as the molecule, how does the activity change, negative = inhibition [1] read?
Its activity change, negative = inhibition is -7.56%.

And the activity change, negative = inhibition [2]?
The activity change, negative = inhibition was -25.8%.

And the Potency [3]?
Its Potency is > 20.6 µM.

For `Cc1cc(=O)oc(C)c1C(=O)NCCN1CCOCC1`, which activity change, negative = inhibition [1] is on record?
The activity change, negative = inhibition was 11.5%.

And the activity change, negative = inhibition [2]?
Its activity change, negative = inhibition is 7.8%.

And the Potency [3]?
The Potency was > 20.6 µM.

For `CCCCc1nc(NCCNC(=O)c2ccco2)c(C#N)c2c1CSC(C)(C)C2`, which activity change, negative = inhibition [1] is on record?
The activity change, negative = inhibition was -22.7%.

And the activity change, negative = inhibition [2]?
The activity change, negative = inhibition was 12.2%.

And the Potency [3]?
Its Potency is > 20.6 µM.

Which results are given for `O=C1CC(c2ccccc2)n2nc(NS(=O)(=O)c3ccccc3)nc2N1` (centres undefined)?
activity change, negative = inhibition [1]: 22.4%; activity change, negative = inhibition [2]: -10.9%; Potency [3]: > 20.6 µM

For `Cc1ccnc(N2CCN(c3c4c(c(C#N)c5nc6ccccc6n35)CCC4)CC2)c1`, which activity change, negative = inhibition [1] is on record?
The activity change, negative = inhibition was -8.81%.

And the activity change, negative = inhibition [2]?
The activity change, negative = inhibition was -1.93%.

And the Potency [3]?
The Potency was > 20.6 µM.

What does the source list for `CC(C)(C)n1nnc(CCc2nnn(C(C)(C)C)n2)n1`?
activity change, negative = inhibition [1]: 1.01%; activity change, negative = inhibition [2]: -17.9%; Potency [3]: > 20.6 µM

For `CCN(CC)CCCN1C(=O)C(=O)/C(=C(/O)c2ccc3c(c2)CC(C)O3)C1c1ccncc1` (centres undefined), which activity change, negative = inhibition [1] is on record?
The activity change, negative = inhibition was 0.667%.

What about the activity change, negative = inhibition [2] of the same molecule?
Its activity change, negative = inhibition is 13.1%.

And the Potency [3]?
Its Potency is > 20.6 µM.

What does the source list for `COCc1cc(C)nc(SCC(=O)Nc2ccc(C)c(C)c2)c1C#N`?
activity change, negative = inhibition [1]: 2.07%; activity change, negative = inhibition [2]: 3.23%; Potency [3]: > 20.6 µM

Which activity change, negative = inhibition [1] does the source give for `CN(CCCCCC(=O)/C=N/O)Cc1ccccc1` here?
Its activity change, negative = inhibition is 26.2%.

And the activity change, negative = inhibition [2]?
Its activity change, negative = inhibition is -28%.

And the Potency [3]?
Its Potency is > 20.6 µM.

Which activity change, negative = inhibition [1] does the source give for `Oc1ccc(Br)cc1CNn1cnnc1` here?
The activity change, negative = inhibition was 2.16%.

And the activity change, negative = inhibition [2]?
Its activity change, negative = inhibition is 9.44%.

And the Potency [3]?
The Potency was > 20.6 µM.

With `CC1(C(=O)CSc2ncn[nH]2)CCC(=O)O1` (centres undefined) as the molecule, how does the activity change, negative = inhibition [1] read?
The activity change, negative = inhibition was -3.81%.

What about the activity change, negative = inhibition [2] of the same molecule?
The activity change, negative = inhibition was 2.7%.

What about the Potency [3] of the same molecule?
The Potency was > 20.6 µM.

What does the source list for `CCOC(=O)c1[nH]c2cc3c(cc2c1NC(=O)CN1CCc2ccccc2C1)OCO3`?
activity change, negative = inhibition [1]: -23.5%; activity change, negative = inhibition [2]: -10.9%; Potency [3]: > 20.6 µM
